Each structure is given as a SMILES string. Out of some 1,900 compounds screened, about 1,000 (53%) were called active.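 Rule for the calls: active = mean PP1 inhibition above a set limit taken from the earlier primary screen (cut at about 15% in these data); inactive = the rest.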 The set was probably picked from earlier hits. Not all results are given here.

Chain of Serine/threonine-protein phosphatase PP1-alpha catalytic subunit (Homo sapiens) (P62136 whole entry, looked up): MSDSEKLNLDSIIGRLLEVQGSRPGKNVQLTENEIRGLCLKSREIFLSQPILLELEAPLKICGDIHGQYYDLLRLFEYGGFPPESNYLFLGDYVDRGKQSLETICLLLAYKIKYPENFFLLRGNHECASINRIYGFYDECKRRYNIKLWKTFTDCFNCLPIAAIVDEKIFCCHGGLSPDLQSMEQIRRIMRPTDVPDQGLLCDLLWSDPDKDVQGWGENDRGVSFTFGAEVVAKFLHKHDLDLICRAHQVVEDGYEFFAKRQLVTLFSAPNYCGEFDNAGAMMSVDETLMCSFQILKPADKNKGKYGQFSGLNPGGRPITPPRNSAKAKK

This experiment concerns the target Serine/threonine-protein phosphatase PP1-alpha catalytic subunit (Homo sapiens) (UniProt P62136). The experiment is described as follows: inhibition of human PP1-alpha enzyme activity – biochemical, fluorescence, OMFP substrate, triplicate, confirmation (AID 2358). Particulars: purified PP1alpha, at 6.7 µM, hits give high values.
In the case of `Cc1cc(N2C(=O)C(O)=C(C(=O)c3ccc(C)o3)C2c2ccc(OCc3ccccc3)cc2)no1` (stereo not given), the inhibition (commonly the change of the read-out against control, counted positive when it falls) was 32.6% (active). For `Cc1cccc(OCC(O)Cn2c(=N)n(CCN3CCOCC3)c3ccccc32)c1` (stereo not given), the inhibition is -3.3% (inactive).

With `CC(C)OC(=O)c1cc(NC(=O)C2C3CCC(O3)C2C(=O)O)cc(C(=O)OC(C)C)c1` (stereo not given), the inhibition was 5% (inactive). With `O=C(Nc1nnc(-c2ccccc2)o1)c1cc(-c2cccs2)nc2ccccc12`, the inhibition is 28.1% (active). As to `Nc1ccc2nc3c(=O)[nH]c(=S)[nH]c3nc2c1`, the inhibition was 34% (active). In the case of `CSc1ccc(/C=N\NC(=O)COc2ccc(Cl)cc2Br)cc1` it was -1.13% (inactive); in that of `CN(C(=O)COC(=O)c1cc(-c2ccco2)nc2ccccc12)C1CCS(=O)(=O)C1` (stereo not given), 20.3% (active); in that of `Cc1ccc(N2C(=O)C3N=NN(CC(=O)N4N=C(c5cccc6ccccc56)CC4c4ccccc4)C3C2=O)cc1` (stereo not given), 12.9% (inactive).

For `Clc1ccc2c(c1)C1=C(C(c3ccncc3)O2)C(c2ccc(Br)cc2)n2ncnc2N1` (stereo not given), the inhibition is 18.4% (active).

Regarding `O=C(Nc1nc(-c2ccco2)c(-c2ccco2)s1)c1ccco1`, the inhibition was 2.84% (inactive). For `Cc1ccc(Cn2nnc3c(=O)[nH]c(C4CCN(S(=O)(=O)/C=C/c5ccccc5)CC4)nc32)cc1`, the inhibition was 20.5% (active).

For `CCn1c(SCC(=O)Nc2cc(C)ccc2C)nnc1-c1cnccn1`, the inhibition was -2.85% (inactive).

Turning to `COc1cc(C2C(C(=O)c3ccc(C)o3)=C(O)C(=O)N2CCc2ccccc2)ccc1O` (stereo not given), the inhibition is 27.1% (active).

In the case of `C#CCOCCOCCOCCNc1nc(N2CCN(C(=O)CCCCCCCCCCNC(=O)[C@H](CCCCN)n3cc(C)nn3)CC2)nc(N2CCN(C(=O)CCCCCCCCCCNC(=O)[C@H](CO)n3cc(CCCSC)nn3)CC2)n1`, the inhibition was 41.8% (active). In the case of `O=C1C(=O)N(CC2COc3ccccc3O2)c2ccccc21` (stereo not given) it was 1.9% (inactive); in that of `COc1ccccc1/C=N\Nc1cc(C)nc(-n2nc(C)cc2C)n1`, 44.3% (active); in that of `CCCCCCCCCCOC(=O)Cn1c(COc2ccc(C)cc2)[n+](C)c2ccccc21`, 12.8% (inactive). For `Cc1cc(N/N=C\c2ccc(Br)cc2)nc(-n2nc(C)cc2C)n1`, the inhibition was 21.7% (active).

Turning to `C=CCn1c(=NC(=O)c2ccc(S(=O)(=O)N3CCCC3)cc2)sc2cc(NC(C)=O)ccc21`, the inhibition was 23.1% (active). In the case of `CCNS(=O)(=O)c1ccc(NC(=O)Nc2cccc(C(F)(F)F)c2)cc1`, the inhibition was 4.33% (inactive). `Cc1ccc(-n2nc3ccc(NC(=O)/C=C/c4ccco4)cc3n2)cc1C`: the inhibition was 14.7% (inactive). Regarding `Oc1c(CN2CCN(c3ccc(F)cc3)CC2)cc(Cl)c2cccnc12`, the inhibition was 39.1% (active).

For `Cc1nc(/N=C(\N)NC(=O)NC2CCCCC2)nc2ccccc12`, the inhibition was 26.9% (active). For `CN1CCN(CCCNC(=O)c2ccc(/C=C3\Oc4ccccc4N(Cc4ccc(Cl)cc4)C3=O)cc2)CC1`, the inhibition is 6.35% (inactive).

Turning to `CCCCn1c(SCc2ncc(-c3ccccc3)o2)nc2cc(S(N)(=O)=O)ccc21`, the inhibition was 11% (inactive). Turning to `COCCCNC(=O)C1CC(=O)N(c2ccc(C)cc2)C1` (stereo not given), the inhibition was -1.39% (inactive). With `Cc1ccc(-c2nn(-c3ccccc3)cc2/C=C2\SC(=S)N(CCCCCC(=O)O)C2=O)o1`, the inhibition was 19.6% (active). In the case of `C#CCOCCOCCOCCNc1nc(N2CCN(C(=O)CCCCCCCCCCNC(=O)[C@H]([C@@H](C)CC)n3cc(CCCCN=C(N)N)nn3)CC2)nc(N2CCN(C(=O)CCCCCCCCCCNC(=O)[C@H](CO)n3cc(CCCSC)nn3)CC2)n1`, the inhibition was 42.5% (active). Regarding `COCCN(CCOC)S(=O)(=O)c1ccc(C(=O)Nc2nc3c(s2)CCc2ccccc2-3)cc1`, the inhibition was 34.5% (active). For `COc1ccc(NC(=O)C2C3CCC(O3)C2C(=O)O)cc1OC` (stereo not given), the inhibition was 18.6% (active). Regarding `O=[N+]([O-])c1ccccc1/C=N/n1c(COc2ccccc2)n[nH]c1=S`, the inhibition is -1.61% (inactive). In the case of `O=C(/C=C/c1ccc(F)cc1)NC(=S)NNC(=O)c1cccnc1` it was 14.7% (inactive); in that of `C#CCOCCOCCOCCNc1nc(N2CCN(C(=O)CCCCCCCCCCNC(=O)Cn3cc(CCCCCN)nn3)CC2)nc(N2CCN(C(=O)CCCCCCCCCCNC(=O)[C@H](CO)n3cc(CCCSC)nn3)CC2)n1`, 50.9% (active). In the case of `O=C(Nc1cccc(-c2nc3ccccc3[nH]2)c1)c1ccc(C(=O)Nc2cccc(-c3nc4ccccc4[nH]3)c2)cc1` it was 2.51% (inactive); in that of `Cc1ccc(NC(=O)COc2ccc(/C=C3/NC(=O)NC3=O)cc2)cc1`, 16.6% (active); in that of `O=C1c2cccc(OCC(=O)N3N=C(c4cccs4)CC3c3ccc(F)cc3)c2CCN1Cc1ccccc1` (stereo not given), 13.1% (inactive). Regarding `COc1ccc(-c2nn(-c3ccccc3)cc2/C=C2/SC(=S)N(CCCC(=O)O)C2=O)c(C)c1`, the inhibition is 29.4% (active). Turning to `Clc1ccc(-n2nnnc2-c2cnc(-c3ccccn3)nc2-c2cccs2)cc1`, the inhibition was 64.5% (active). With `OCCNc1nc(Nc2ccc(Cl)c(Cl)c2)nc2ccccc12`, the inhibition was -0.84% (inactive). In the case of `COc1cccc(/C=N/NC(=O)c2[nH]nc3c2CCc2ccccc2-3)c1O` it was 36% (active); in that of `Cc1ccc(CSCC2Nc3ccc(C(=O)N4CCN(c5ccc(F)cc5)CC4)cc3NC2=O)cc1` (stereo not given), 22.6% (active); in that of `Cc1cc(-c2csc(N)n2)c(C)n1-c1ccccc1`, 10.2% (inactive). Regarding `Cc1ccc(C)c(Cn2nnc3c(=O)[nH]c(C(=O)Nc4ccc(F)cc4)nc32)c1`, the inhibition is 20.8% (active). Turning to `O=C1C2N=NN(CC(=O)N3N=C(c4cccc5ccccc45)CC3c3ccccc3)C2C(=O)N1c1ccccc1` (stereo not given), the inhibition was 24.2% (active).

Take `Cc1ccc(-c2cc(C(=O)Nc3nn[nH]n3)c3ccccc3n2)c(C)c1`: the inhibition was 0.22% (inactive). Regarding `COC(=O)Cc1cc(=O)n(-c2nc3ccccc3s2)[nH]1`, the inhibition was 0.62% (inactive). In the case of `OCCCN1c2ccccc2Nc2nnc(-c3ccccc3)cc21` it was 27.3% (active); in that of `O=C(COC(=O)c1ccc(Oc2ccccc2)cc1)Nc1nnc(-c2ccccc2)o1`, 16.8% (active); in that of `CC(C)(C)Nc1nc(-c2ccccn2)nc2ccccc12`, 7.11% (inactive). Take `c1ccc(-c2nccc(-c3ccc(-n4cnc5ccccc54)cc3)n2)nc1`: the inhibition is 65.5% (active).

`COc1cnc(-c2ccccn2)nc1Oc1ccc(C(C)(C)C)cc1`: the inhibition is 32.3% (active).

On to `Cc1cc(Nc2ccccc2)n(C(=O)c2ccc(N)cc2)n1`, for which the inhibition is 2.75% (inactive). In the case of `Oc1ccc(C2Nc3cccc4cccc(c34)N2)cc1` it was 0.4% (inactive). For `O=C(Nc1ccc(S(=O)(=O)Nc2nccs2)cc1)c1cc(-c2ccncc2)nc2ccccc12`, the inhibition was 12.1% (inactive). With `Cc1ccc2nc(N3C(=O)C(O)=C(C(=O)c4ccco4)C3c3cccc(O)c3)sc2c1` (stereo not given), the inhibition was 20.8% (active). Take `CC1CCCCN1S(=O)(=O)c1ccc(C(=O)Nc2nnc(-c3cccs3)o2)cc1` (stereo not given): the inhibition was 23.2% (active). In the case of `N=c1n(Cc2ccc(Cl)cc2)c2ccccc2n1CC(O)c1ccco1` (stereo not given) it was -2.68% (inactive); in that of `O=C(N=C1SC2CS(=O)(=O)CC2N1c1cc(Cl)ccc1Cl)C1CC1` (stereo not given), -1.43% (inactive). In the case of `COc1ccccc1NC(=O)CSc1nc2sc3c(c2c(=O)n1-c1ccccc1)CCN(C)C3` it was 10.6% (inactive); in that of `Cc1ccccc1S(=O)(=O)N1[C@@H](c2cccc(Cl)c2)C(C(=O)O)=CC[C@H]1c1ccc(Cl)cc1`, 15.6% (active); in that of `CCC(=C/c1sc2ccc3ccccc3c2[n+]1C)/C=C1\Sc2ccc3ccccc3c2N1C`, 62.5% (active). Consider `Cc1ccc(S(=O)(=O)N2[C@@H](c3cccc(Cl)c3)C(C(=O)O)=CC[C@H]2c2ccc(Cl)c(Cl)c2)cc1`, for which the inhibition is 18.2% (active). Regarding `Cc1ccc(NS(=O)(=O)c2ccc(N/N=C/c3ccccc3OCC(=O)O)c([N+](=O)[O-])c2)c(C)c1`, the inhibition was 16% (active).

For the compound `Cc1ccc(-c2cc(C(=O)N/N=C/C=C/c3ccco3)c3ccccc3n2)cc1C`, the inhibition is 9.2% (inactive). With `COc1ccc(-c2nn(-c3ccccc3)cc2/C=C\C(=O)Nc2ccc(C(=O)O)cc2)cc1`, the inhibition was 11% (inactive). In the case of `O=C(CSc1nnc(C2CC2)n1Cc1ccccc1)Nc1cccnc1Cl` it was -0.54% (inactive); in that of `CCCc1ccc(OCC(=O)NNC(=S)NC(=O)c2ccco2)cc1`, 14.1% (inactive); in that of `Cc1nc2c(C(=O)NCc3ccc4c(c3)OCO4)c[nH]n2c(=O)c1Cc1ccccc1F`, 32.2% (active). For `Oc1c(C(c2ccccn2)N2CCOCC2)ccc2cccnc12` (stereo not given), the inhibition is 69.3% (active).

As for `CCOc1ccc(/C=C/C(=O)OCC(=O)c2ccccc2OC)cc1OC`, the inhibition was 0.75% (inactive).

`Cc1ccc(OCC(=O)Nc2ccc(-c3nnc(-c4ccco4)o3)cc2)cc1`: the inhibition is 25.6% (active). Turning to `N#Cc1c(-c2ccccc2)nc(SCc2cccc(C(F)(F)F)c2)[nH]c1=O`, the inhibition is 14.1% (inactive). For the compound `O=[N+]([O-])/C=C/c1ccc2c(ccn2Cc2ccccc2)c1`, the inhibition was 13.8% (inactive). In the case of `O=C(N/N=C/c1cc([N+](=O)[O-])ccc1O)/C(=C\c1cccs1)NC(=O)c1ccccc1`, the inhibition is 30.9% (active). As for `C=C1c2c(Cl)ccc(O)c2C(O)=C2C(=O)[C@]3(O)C(O)=C(C(N)=O)C(=O)[C@@H](N(C)C)[C@@H]3[C@@H](O)C12` (stereo not given in full), the inhibition is 7.26% (inactive). With `Oc1c(Cl)cc(Cl)c(Cl)c1Cc1c(O)c(Cl)cc(Cl)c1Cl`, the inhibition was 22.2% (active). Turning to `CN(C(=O)CN(CCO)CC(=O)N(C)C(C)(C)Cc1ccccc1)C(C)(C)Cc1ccccc1`, the inhibition was -9.33% (inactive).

`CS(=O)(=O)c1ccc2c(c1)SC1=NC(=O)/C(=C/c3ccco3)C(=N)N12`: the inhibition is 7.76% (inactive). Consider `CCCOc1ccc(C2C(C(=O)c3ccc(C)o3)=C(O)C(=O)N2CCCn2ccnc2)cc1` (stereo not given), for which the inhibition was 37.2% (active).

As for `NC(N)=N/N=C/c1ccc(OCc2ccc(Cl)cc2Cl)cc1`, the inhibition is 17.3% (active). In the case of `C/C(CC(O)(/C=N/O)c1ccccc1)=N\O` (stereo not given) it was -3.06% (inactive). `Cc1ccc2cc(CCNC(=O)c3c(-c4ccccc4Cl)noc3C)c(=O)[nH]c2c1`: the inhibition is -1.41% (inactive).

As to `CCCCCCCCCCOC(=O)Cn1c(COc2cccc(OC)c2)[n+](C)c2ccccc21`, the inhibition is 8.62% (inactive). On to `Cc1ccc(Nc2nc(CSc3nnnn3-c3ccccc3)cc(=O)[nH]2)cc1`, for which the inhibition was 26% (active). Regarding `C=CCn1c(=S)[nH]c2scc(-c3ccco3)c2c1=O`, the inhibition is 7.08% (inactive).

As to `C/C(=N\c1nc2ccccc2n1C)c1cc(Cl)ccc1O`, the inhibition is -7.49% (inactive). Regarding `CC(=O)c1ccc(N2CCN(S(=O)(=O)c3ccc4c(c3)CC(=O)N4C)CC2)cc1`, the inhibition was 7.42% (inactive).

Consider `C=CCN(CC=C)S(=O)(=O)c1ccc(C(=O)Nc2nc3c(s2)CCc2ccccc2-3)cc1`, for which the inhibition is 27.9% (active). In the case of `CCOc1ccc(NC(=O)c2ccc(NC(=O)COC(=O)c3ccc(NC(=O)CC#N)cc3)cc2)cc1`, the inhibition is 47.8% (active). Regarding `COc1ccc(C2C(C(C)=O)=C(O)C(=O)N2CCc2c[nH]c3ccccc23)cc1` (stereo not given), the inhibition is 11.8% (inactive).
